Measured values published in PubChem BioAssay (EPA / NIEHS).
Values joined by “and” are separate entries in the source; they are usually repeats but may differ in a detail not shown here. Equal values may be shown once. The source holds several records for some structures; these can differ, active in one and inactive in another. Active and inactive are the calls of the source. How the source made its calls: active means hit-call score of the fitted dose curve at least 0.9, where 1 is the maximum; inactive means score below 0.9.

Legend:
[1] = read-out: TIMP metallopeptidase inhibitor 2 (TIMP2), TIMP2 (gene 7077); experiment: BSK_KF3CT_TIMP2: BioMAP Diversity Plus: KF3CT Assay for TIMP metallopeptidase inhibitor 2 (TIMP2) Biomarker Activity (AID 2283071); details: primary human keratinocytes with fibroblasts; actives raise or lower the signal
Summary of the method: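 Chemicals were dosed onto human skin primary co-cultures of keratinocytes and foreskin fibroblasts, and TIMP-2 was measured by ELISA after 24 hours. Activity in either direction was fitted relative to DMSO.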

[2] = read-out: Transforming growth factor beta 1 (TGFb1), TGFB1 (gene 7040); experiment: BSK_KF3CT_TGFb1: BioMAP Diversity Plus: KF3CT Assay for Transforming growth factor beta 1 (TGFb1) Biomarker Activity (AID 2283072); details: primary human keratinocytes with fibroblasts; actives raise or lower the signal
Summary of the method: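 KF3CT co-culture (keratinocytes + fibroblasts), 24 h exposure → TGF-b1 ELISA → bidirectional fit, DMSO = baseline. Parallel SRB total-protein staining (0.1% SRB, 10% TCA fixation, 560 nm) for cytotoxicity.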

[3] = read-out: C-C motif chemokine 2 (Homo sapiens) (UniProt P13500); experiment: BSK_KF3CT_MCP1: BioMAP Diversity Plus: KF3CT Assay for Monocyte Chemoattractant Protein 1 (MCP1/CCL2) Biomarker Activity (AID 2283073); details: primary human keratinocytes with fibroblasts; actives raise or lower the signal
Summary of the method: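 ELISA read-out of MCP-1, 24 h post-dose, in primary human skin keratinocytes co-cultured with fibroblasts. Parallel SRB staining monitors cytotoxicity; changes fitted both directions relative to DMSO.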

[4] = read-out: Matrix Metallopeptidase 9 (MMP9), MMP9 (gene 4318); experiment: BSK_KF3CT_MMP9: BioMAP Diversity Plus: KF3CT Assay for Matrix Metallopeptidase 9 (MMP9) Biomarker Activity (AID 2283074); details: primary human keratinocytes with fibroblasts; actives raise or lower the signal;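 on AC50: MMP9 protein level quantified by ELISA in the co-culture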
Summary of the method: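 ELISA read-out of MMP-9 at 24 h post-dosing in a co-culture of human skin keratinocytes and foreskin fibroblasts. Gain or loss of signal was fitted in both directions against DMSO.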

CD40, CD40 (gene 958) [5] = experiment: BSK_LPS_CD40: BioMAP Diversity Plus: LPS Assay for CD40 Biomarker Activity (AID 2283076); details: primary human HUVEC with PBMC; actives raise or lower the signal
Summary of the method: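 In the LPS system of human endothelial cells with peripheral blood mononuclear cells, CD40 levels were read by ELISA 24 h post-treatment. Signal changes in either direction were fitted against the DMSO baseline, with parallel SRB protein staining.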

[6] = read-out: Interleukin-8 (IL8), CXCL8 (gene 3576); experiment: BSK_LPS_IL8: BioMAP Diversity Plus: LPS Assay for Interleukin-8 (IL8) Biomarker Activity (AID 2283078); details: primary human HUVEC with PBMC; actives raise or lower the signal
Summary of the method: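 ELISA read-out of IL-8 after 24 h chemical treatment of LPS-activated endothelial/PBMC human primary co-cultures. Changes either up or down relative to DMSO; overt cytotoxicity checked by sulforhodamine B staining in parallel wells.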

[7] = BSK_LPS_SRB: Viability Assessment in the BioMAP Diversity Plus: LPS Assay (AID 2283079); details: primary human HUVEC with PBMC;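 further: total protein by sulforhodamine B absorbance as a cytotoxicity measure; measured one day after compound addition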
Summary of the method: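 SRB viability endpoint: cells fixed with 10% TCA, stained with 0.1% SRB, read at 560 nm, 24 h post-dose. HUVEC/PBMC co-culture; signal change in either direction scored relative to DMSO.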

[8] = read-out: Interleukin-1 alpha (IL1a), IL1A (gene 3552); experiment: BSK_LPS_IL1a: BioMAP Diversity Plus: LPS Assay for Interleukin-1 alpha (IL1a) Biomarker Activity (AID 2283080); details: primary human HUVEC with PBMC; actives raise or lower the signal
Summary of the method: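 Readout is IL-1a level by ELISA, 24 h post-dose, fitted as gain or loss relative to DMSO. System: LPS-activated human primary co-culture of vascular endothelium and peripheral blood mononuclear cells, with parallel SRB total-protein cytotoxicity.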

[9] = read-out: Monocyte Chemoattractant Protein-1 (MCP1), CCL2 (gene 6347); experiment: BSK_LPS_MCP1: BioMAP Diversity Plus: LPS Assay for Monocyte Chemoattractant Protein-1 (MCP1) Biomarker Activity (AID 2283081); details: primary human HUVEC with PBMC; actives raise or lower the signal;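 on AC50: secreted MCP-1 protein quantified by ELISA in culture supernatant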
Summary of the method: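 Secreted MCP-1 read by ELISA at 24 h post-dosing in an LPS-activated co-culture of endothelial cells with peripheral blood mononuclear cells. Fits run in both directions, DMSO as baseline; parallel SRB staining tracks overt cytotoxicity.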

[10] = BSK_LPS_PGE2: BioMAP Diversity Plus: LPS Assay for Prostaglandin E2 (PGE2) Biomarker Activity (AID 2283082); details: primary human HUVEC with PBMC; actives raise or lower the signal;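 on AC50: secreted prostaglandin E2 measured by ELISA in LPS-stimulated co-culture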
Summary of the method: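 Compounds were added to the LPS co-culture of endothelium and PBMC, and PGE2 was measured by ELISA after 24 h. Responses in either direction were fitted with DMSO as baseline.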

[11] = read-out: Macrophage colony-stimulating factor (MCSF), CSF1 (gene 1435); experiment: BSK_LPS_MCSF: BioMAP Diversity Plus: LPS Assay for Macrophage colony-stimulating factor (MCSF) Biomarker Activity (AID 2283083); details: primary human HUVEC with PBMC; actives raise or lower the signal
Summary of the method: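 Bidirectional fitting against DMSO was applied to M-CSF levels read by ELISA at 24 h post-dose. The system pairs human umbilical vein endothelium with peripheral blood mononuclear cells; parallel SRB staining tracked cytotoxicity.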

[12] = read-out: Tumor necrosis factor (Homo sapiens) (UniProt P01375); experiment: BSK_LPS_TNFa: BioMAP Diversity Plus: LPS Assay for Tumour Necrosis Factor alpha (TNFa) Biomarker Activity (AID 2283085); details: primary human HUVEC with PBMC; actives raise or lower the signal;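 on AC50: TNFa protein level quantified by ELISA in the co-culture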
Summary of the method: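 Cells (umbilical vein endothelium plus peripheral blood mononuclear cells) were dosed with chemical, incubated 24 h, then TNFa was quantified by ELISA; values derive from bidirectional fitting with DMSO as baseline.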

[13] = read-out: Vascular cell adhesion molecule 1 (VCAM1), VCAM1 (gene 7412); experiment: BSK_LPS_VCAM1: BioMAP Diversity Plus: LPS Assay for Vascular cell adhesion molecule 1 (VCAM1) Biomarker Activity (AID 2283086); details: primary human HUVEC with PBMC; actives raise or lower the signal
Summary of the method: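 Cells are dosed in an LPS-stimulated endothelial/mononuclear co-culture and, after 24 h, VCAM-1 is quantified by ELISA. Activity in either direction is fitted relative to the DMSO negative control.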

CD38, CD38 (gene 952) = experiment: BSK_SAg_CD38: BioMAP Diversity Plus: SAg Assay for CD38 Biomarker Activity (AID 2283087); details: primary human HUVEC with PBMC; actives raise or lower the signal
Summary of the method: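 CD38 quantified by ELISA (fluorescence) in a superantigen-activated endothelial cell–PBMC co-culture at 24 h post-dose. Activity fitted in both directions relative to DMSO; parallel SRB and Alamar Blue cytotoxicity read-outs.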

CD40, CD40 (gene 958) [14] = experiment: BSK_SAg_CD40: BioMAP Diversity Plus: SAg Assay for CD40 Biomarker Activity (AID 2283088); details: primary human HUVEC with PBMC; actives raise or lower the signal
Summary of the method: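 CD40 is measured by fluorescence ELISA in an endothelial/PBMC primary human co-culture at 24 h post-dose. Fitting is bidirectional, DMSO baseline. Parallel SRB staining (560 nm) flags cytotoxicity.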

CD69, CD69 (gene 969) = experiment: BSK_SAg_CD69: BioMAP Diversity Plus: SAg Assay for CD69 Biomarker Activity (AID 2283089); details: primary human HUVEC with PBMC; actives raise or lower the signal;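 on AC50: cell surface CD69 protein quantified by ELISA with fluorescence detection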
Summary of the method: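 Primary human vascular co-culture (umbilical vein endothelium with peripheral blood mononuclear cells) exposed to test chemical for 24 h. CD69 levels quantified by fluorescence ELISA; DMSO served as negative control for bidirectional fitting.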

[15] = read-out: Monocyte Chemoattractant Protein-1 (MCP1), CCL2 (gene 6347); experiment: BSK_SAg_MCP1: BioMAP Diversity Plus: SAg Assay for Monocyte Chemoattractant Protein-1 (MCP1) Biomarker Activity (AID 2283090); details: primary human HUVEC with PBMC; actives raise or lower the signal
Summary of the method: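 Values derive from bidirectional fitting of ELISA-measured MCP1 against DMSO controls. Readings were taken 24 h after dosing human vascular endothelial cells co-cultured with peripheral blood mononuclear cells under superantigen stimulation.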

[16] = read-out: urokinase plasminogen activator (uPA), PLAU (gene 5328); experiment: BSK_KF3CT_uPA: BioMAP Diversity Plus: KF3CT Assay for urokinase plasminogen activator (uPA) Biomarker Activity (AID 2283075); details: primary human keratinocytes with fibroblasts; actives raise or lower the signal
Summary of the method: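 Skin co-culture (keratinocytes + foreskin fibroblasts), human primary; 24 h post-dose; uPA by ELISA; gain/loss fit vs DMSO baseline.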

[17] = read-out: E-selectin (Homo sapiens) (UniProt P16581); experiment: BSK_LPS_Eselectin: BioMAP Diversity Plus: LPS Assay for Eselectin Biomarker Activity (AID 2283077); details: primary human HUVEC with PBMC; actives raise or lower the signal
Summary of the method: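 E-selectin ELISA on LPS-stimulated endothelial cell/PBMC co-cultures, read 24 h post-treatment; gains and losses fitted against DMSO. Parallel SRB staining (0.1% SRB after 10% TCA fixation, 560 nm) flags overt cytotoxicity.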

Measured: AC50

Chain of Tumor necrosis factor (Homo sapiens) (P01375 whole entry, looked up): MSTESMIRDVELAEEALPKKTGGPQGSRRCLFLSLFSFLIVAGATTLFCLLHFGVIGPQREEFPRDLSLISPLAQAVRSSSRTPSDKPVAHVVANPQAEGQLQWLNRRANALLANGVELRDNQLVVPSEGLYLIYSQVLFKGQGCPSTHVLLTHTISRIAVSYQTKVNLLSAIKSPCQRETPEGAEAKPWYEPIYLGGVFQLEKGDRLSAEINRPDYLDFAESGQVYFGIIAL
Chain of E-selectin (Homo sapiens) (P16581 whole entry, looked up): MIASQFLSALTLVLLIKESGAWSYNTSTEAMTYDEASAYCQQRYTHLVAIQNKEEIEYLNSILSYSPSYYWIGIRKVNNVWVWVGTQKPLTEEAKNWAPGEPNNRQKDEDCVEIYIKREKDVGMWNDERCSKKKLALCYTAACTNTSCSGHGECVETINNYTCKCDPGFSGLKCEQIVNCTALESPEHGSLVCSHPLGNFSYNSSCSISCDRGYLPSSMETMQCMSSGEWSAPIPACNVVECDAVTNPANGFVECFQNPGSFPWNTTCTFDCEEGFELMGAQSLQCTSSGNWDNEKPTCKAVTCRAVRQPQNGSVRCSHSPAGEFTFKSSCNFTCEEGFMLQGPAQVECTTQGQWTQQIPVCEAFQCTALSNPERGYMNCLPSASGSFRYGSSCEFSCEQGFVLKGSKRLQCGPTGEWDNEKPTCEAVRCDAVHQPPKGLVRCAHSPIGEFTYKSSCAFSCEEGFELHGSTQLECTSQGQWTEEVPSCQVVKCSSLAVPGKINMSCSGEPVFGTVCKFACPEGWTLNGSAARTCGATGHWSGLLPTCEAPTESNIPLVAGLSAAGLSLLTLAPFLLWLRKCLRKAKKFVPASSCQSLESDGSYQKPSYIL

O=C(O)C(F)(F)C(F)(F)C(F)(F)C(F)(F)C(F)(F)C(F)(F)C(F)(F)C(F)(F)C(F)(F)F
active: [1] 31 µM and 45 µM and 44.7 µM | [2] 30.8 µM | [3] 22.7 µM and 27.9 µM and 18.5 µM | [4] 20 µM and 30.2 µM and 27.5 µM | CD40, CD40 (gene 958) [5] 30 µM and 49.1 µM | [6] 46.1 µM and 46.7 µM | [7] 31.3 µM and 56.6 µM and 54.8 µM | [8] 45.7 µM and 45.5 µM | [9] 33.2 µM and 54.1 µM and 54.5 µM | [10] 24.7 µM and 39 µM | [11] 58.7 µM and 52.5 µM | [12] 54.1 µM and 43.6 µM | [13] 31.2 µM and 56.6 µM and 55.5 µM | CD38, CD38 (gene 952) 30.4 µM and 53 µM and 51.9 µM | CD40, CD40 (gene 958) [14] 32.3 µM and 51.6 µM and 44.6 µM | CD69, CD69 (gene 969) 29.2 µM and 46.9 µM and 46.4 µM | [15] 30.6 µM and 50.1 µM and 49.7 µM
inactive: CD40, CD40 (gene 958) [5] | [6] | [8] | [10] | [11] | [12]

COS(=O)(=O)OC
active: [12] 318 nM
inactive: all other assays above

Cc1cc(-c2ccc(N)c(C)c2)ccc1N
active: [10] 7.16 µM
not listed: CD40, CD40 (gene 958) [5] | CD69, CD69 (gene 969) | [17]
inactive: all other assays above
